About 4,500 (1.2%) of roughly 360,000 compounds were called active. This is one part of a sample in which actives are shown more often than they occur. Values without a mark were called inactive. Cut-off read from the data, not from the text of the source: active = inhibition above about 30%; inactive = the rest.
Assay: inhibition of GDH and TPI enzymes – biochemical, absorbance, full deck, artefact control for M. tuberculosis FBA inhibitor project, primary screen (AID 588335);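 note: 0% = DMSO wells and 100% = wells lacking the enzyme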
Details: GDH-TPI coupled enzyme counterscreen, NADH absorbance; at 4.8 µM; hits give high values

Point of comparison: `C=CCNC(=O)COc1coc(CN2CCN(Cc3ccccc3)CC2)cc1=O`, inhibition -4.97%. Against it:
- Cc1noc(C)c1CSc1nc2cc(S(=O)(=O)N3CCOCC3)ccc2o1 — higher, 0%
- O=C(Nc1cnccn1)c1cccnc1 — lower, -10.2%
- O=C(Cc1ccccc1)Nc1ccc(NC(=O)c2cccnc2)cc1 — higher, -3.47%
- CS(=O)(=O)N1CCCC(C(=O)N2CCOCC2)C1 (configuration not stated) — higher, 5.31%
- O=C(Nc1ccccc1C(=O)O)c1cc(S(=O)(=O)N2CCCCC2)cs1 — higher, -4.43%
- O=C(NCCN1C(=O)S/C(=C\c2cccnc2)C1=O)c1cccc(OC(F)F)c1 — higher, 8.86%
- Cc1c(C(=O)NCCCc2ccccc2)cccc1[N+](=O)[O-] — higher, 10%
- Cc1cc(C)c(C)c(S(=O)(=O)N2CCN(C(=O)c3ccc4c(=O)n5c(nc4c3)CCC5)CC2)c1C — higher, 5.92%
- CC(C)CC1C(=O)N(Cc2cn(Cc3ccco3)nn2)CCS(=O)(=O)N1Cc1ccc(-c2ccc(Cl)c(Cl)c2)cc1 (configuration not stated) — higher, -1.42%
- COc1ccc(N2C(=O)/C(=C\c3ccco3)N=C2SCC(N)=O)cc1Cl — higher, 8.83%
- CCOC(=O)c1cccnc1NC(=O)c1ccncc1 — lower, -7.37%
- CCOC(=O)c1sc(NC(=O)CSc2n[nH]c(CC)n2)nc1C — higher, -0.63%
- CCOC(=O)c1sc(/N=C/Nc2nc(C)c(C(=O)OCC)s2)nc1C — higher, 0.95%
- Cc1ccc(C(=O)Nc2ccn(C)n2)cc1 — lower, -9.27%
- CC(=O)c1sc(NC(=O)C2=NN(c3ccccc3)C(=O)CC2)nc1C — higher, 29.1%
- CCOC(=O)c1sc(NC(=O)C(CC)Sc2nccn2C)nc1C (configuration not stated) — higher, 10.2%
- Cc1ccc(N2CCN(S(=O)(=O)N(C)C)CC2)cc1Cl — higher, 8.64%
- CC(c1ccco1)N(C(=O)c1ccc(S(=O)(=O)N2CCCCC2)cc1)c1ccccn1 (configuration not stated) — higher, 3.73%
- Cc1ccccc1N1CC(C(=O)Nc2ccc3c(c2)OCO3)CC1=O (configuration not stated) — higher, 7.55%
- CC1(C)CC(O)C(CCC(O)c2ccccc2)C(C)(C)N1 (configuration not stated) — higher, 11.8%
- Cc1ccc(Cl)cc1NC(=S)N(CCN(C)C)Cc1cccs1 — higher, -1.86%
- CCCC(=O)N1CCC(CCC(=O)NC2CC2)CC1 — lower, -6.29%
- CCCn1c(=S)[nH]c2ccc(C(F)(F)F)cc21 — higher, 2.44%
- Cc1cc(N2CCN(c3ccc(F)cc3)CC2)n2ncnc2n1 — lower, -5.36%
- Cc1ccc(NC(=O)C2CCN(S(=O)(=O)c3ccc4c(c3)NC(=O)CO4)CC2)cc1C — higher, -3.15%
- COc1cccc(C(=O)Nc2ccc3nc4n(c(=O)c3c2)CCCCC4)c1 — higher, 13.4%
- COc1cc(OC)cc(C(=O)N[C@H](C(=O)Nc2nc3ccccc3[nH]2)C(C)C)c1 — higher, 12.4%
- CN(Cc1ccccc1)C(=O)C(=O)c1cn(CC(=O)N2CCCC2)c2ccccc12 — higher, 13.8%
- O=C(CSc1ccccn1)Nc1nc2c(ccc3ccccc32)s1 — higher, 13.6%
- COc1cc(OC)c(OC)cc1CN1CCN(C(=O)c2cccc3ccccc23)CC1 — higher, 0%
- O=C1C2CCCN2C(=O)N1CCCCN1CCN(c2cccc(C(F)(F)F)c2)CC1 (configuration not stated) — higher, 15.7%
- CC(=O)c1sc(N/N=C/c2ccc(C(C)C)cc2)nc1C — higher, 8.98%
- COc1cc(/C=C/C(=O)OCC(=O)NCCCc2ccccc2)ccc1O — higher, 19.3%
- CC(C)=CCCC(C)CN1CCC(n2nccc2NC(=O)c2ccccc2)CC1 (configuration not stated) — lower, -14.4%
- CC(C)=CC(=O)Nc1nnc(-c2ccc(F)cc2)s1 — higher, 2.46%
- O=C(Nc1nnc(Cc2ccc(Cl)cc2)s1)c1ccncc1 — higher, 16.2%
- NC(=O)C1CCN(C(=O)c2cc(S(=O)(=O)N3CCN(c4ccccc4)CC3)ccc2Cl)CC1 — higher, 0%
- Cc1[nH]n(C)c(=O)c1C(=O)c1c(-c2c(Cl)cccc2Cl)noc1C — higher, 10.3%
- Cc1c(N=Nc2ccc(N(C)C)cc2)c(=O)n(-c2ccccc2)n1C — higher, 7.74%
- O=S(=O)(NCc1ccccc1Cl)c1cnc[nH]1 — higher, 5.02%
- O=C(NCC(=O)N1CCCCCCC1)c1ccccc1Cl — higher, 9.24%
- O=C(NCCCNC(=O)c1ccccc1Cl)c1cnccn1 — higher, -2.33%
- CC(NCC(=O)Nc1ccccc1C(=O)NC1CC1)c1ccccc1Cl (configuration not stated) — lower, -5.56%
- COCCn1cnnc1SCC(=O)Nc1cccc(S(=O)(=O)N2CCCCC2)c1 — lower, -5.42%
- COc1ccc(CC2c3cc(OC)c(OC)cc3CC[N+]2(C)CCC(=O)OCCCCCOC(=O)CC[N+]2(C)CCc3cc(OC)c(OC)cc3C2Cc2ccc(OC)c(OC)c2)cc1OC (configuration not stated) — lower, -11.1%
- COc1cccc(Nc2ncccc2C(=O)O)c1 — higher, 11.1%
- COc1cccc(C(=O)NC(=O)Nc2nc(C)cc(C(F)(F)F)n2)c1 — lower, -10%
- CC(C)CN(CC(C)C)C(=O)CN1c2cccc3cccc(c23)S1(=O)=O — lower, -9.01%
- COc1ccc(C#Cc2c(-c3ccc(OC)cc3)oc3ccc(-c4ccc5c(c4)OCO5)cc23)cc1 — higher, 5.83%
- N=c1ccccn1Cc1ccccc1 — lower, -9.4%
- O=C(COc1ccc2oc3c(c2c1)CCCC3)Nc1ccccn1 — higher, -3.77%
- O=C(COc1ccc2c3c(c(=O)oc2c1)CCCC3)NCC(O)c1ccccc1 (configuration not stated) — higher, 10.6%
- CCc1nn(CC(=O)N2CCN(c3cc(C)ccc3C)CC2)c(=O)c2cc3occc3n12 — higher, 3.06%
- CCOC(=O)N1CCC(NC(=O)C(C)n2c3ccccc3c3cnn(C)c(=O)c32)CC1 (configuration not stated) — higher, 1.24%
- Cc1cc(C)nc(NS(=O)(=O)c2ccc(N/C=C\C(=O)c3cccs3)cc2)n1 — higher, 10.6%
- Cc1ccc(OCCCC(=O)Nc2ccc(S(=O)(=O)Nc3cc(C)nc(C)n3)cc2)cc1 — higher, -1.42%
- O=c1c(Cl)c(NCc2ccc(F)cc2Cl)cnn1C12CC3CC(CC(C3)C1)C2 — lower, -9.45%
- CCc1nnc(NC(=O)c2cc(S(=O)(=O)N3CCN(CC)CC3)ccc2Cl)s1 — higher, 7.27%
- COc1ccc(-c2c(-c3cc(OC)cc(OC)c3)n(C)c3ccc(-c4ccn[nH]4)cc23)cc1 — higher, 10.2%
- COc1cc(OC)cc(-c2c(-c3cccs3)c3cc(-c4ccc(OC)nc4)ccc3n2C)c1 — higher, 23.8%
- Cc1ccc(C(=O)CN2C(=O)NC3(CCc4ccccc43)C2=O)c(C)c1 (configuration not stated) — higher, -0.34%
- O=C(CCCCO)c1ccc(O)c(Cl)c1 — higher, 29.1%
- Cc1c(S(=O)(=O)N2CC(C)CC(C)C2)c(=O)n(C)c(=O)n1C (configuration not stated) — higher, -4.2%
- Cc1cc2c(cc1C)NC(c1ccccn1)C1=C(CC(C)(C)CC1=O)N2 (configuration not stated) — higher, 29.6%
- CC(=O)C1=C(C)NC2=C(C(=O)CC(C)(C)C2)C1C (configuration not stated) — higher, 0.31%
- CSCC[C@H](NC(=O)NCc1cccs1)C(=O)O — higher, -3.14%
- CCN(c1ccc(NC(=O)COC(=O)CCc2nc3ccccc3n2-c2ccccc2)cc1)C(C)C — higher, 8.52%
- O=C(CCS(=O)(=O)c1cccc2nsnc12)N1CCN(c2ccccc2F)CC1 — higher, 19.6%
- COc1ccc(O)c(/C=N/N=C/c2cccc([N+](=O)[O-])c2)c1 — lower, -12.3%
- COc1ccc(/C=N/Nc2nc(-c3ccc(C)cc3)c(C#N)c(=O)[nH]2)cc1 — higher, 10%
- O=C1NC(c2ccccc2)CCC1(Cl)Cl (configuration not stated) — higher, 3.97%
- Cc1ccc(C(=O)Nc2c(C#N)c(C)c(C)n2Cc2ccccc2)cc1 — higher, -3.02%
- CCn1nc(NC(=O)c2ccco2)c2cc3ccc(C)cc3nc21 — higher, -4.08%

For `O=C(CC(=O)c1cccnc1)c1ccccc1`, the inhibition was 31.5% (active).
In the case of `Cc1c(C(=O)NCCN2C(=O)S/C(=C\c3cccs3)C2=O)cccc1[N+](=O)[O-]`, the inhibition was 39.5% (active).
With `CC(=O)c1sc(NC(=O)c2ccc(C)cc2)nc1C` the inhibition was 31.3% (active).
In the case of `CCOC(=O)c1sc(NC(=O)c2ccncc2)nc1C`, the inhibition was 39.2% (active).
For `CCOC(=O)c1sc(NC(=O)c2sc(C)nc2C)nc1C`, the inhibition was 34.6% (active).
In the case of `COc1cc(OC)cc(C(=O)Nc2ccc(-c3nc4ccccc4o3)c(O)c2)c1`, the inhibition was 31.5% (active).
With `COc1cc(/C=N\Nc2nc(-c3cccs3)c(NC(C)=O)s2)ccc1O` the inhibition was 34.8% (active).
In the case of `Cc1ccc(C(=O)Nc2nnc(-c3ccncc3)s2)o1`, the inhibition was 36.5% (active).
For `Cc1[nH]n(C)c(=O)c1N=Nc1ccc(S(C)(=O)=O)cc1`, the inhibition was 33.3% (active).
With `O=C(NCCCO)/C(=C\C=C\c1ccccc1)NC(=O)c1ccccc1Cl` the inhibition was 34.7% (active).
In the case of `COc1ccc2nc(C)cc(Nc3cccc(C(=O)O)c3)c2c1`, the inhibition was 32.2% (active).
With `C=CCNC(=S)/N=c1/ccccn1Cc1ccccc1` the inhibition was 33.6% (active).
With `O=C(CN1CCOCC1)N1CCCc2c1c(=O)oc1ccc(OCc3ccccc3)cc21` the inhibition was 31.5% (active).
With `Cc1ccc(S(=O)(=O)Nc2nc(C)cc(N/N=C/c3ccc(O)cc3)n2)cc1` the inhibition was 31.1% (active).
With `COc1cc(OC)cc(-c2c(-c3ccc(F)cc3)c3cc(-c4ccc5cc[nH]c5c4)ccc3n2C)c1` the inhibition was 43.2% (active).
In the case of `CC1(C)CC(=O)C2=C(C1)Nc1cc(C(=O)c3ccccc3)ccc1NC2c1ccccn1` (configuration not stated), the inhibition was 32.1% (active).
In the case of `COc1ccc(/C=N/N=C/c2c[nH]c(=O)c(C#N)c2Nc2ccccc2)cc1`, the inhibition was 50.2% (active).
For `Cc1ccc(Cn2c(NC(=O)c3ccco3)nc3ccccc32)cc1`, the inhibition was 37.1% (active).
